From PubChem BioAssay AID651597 (National Center for Advancing Translational Sciences (NCATS), 2012)
About 390 (35%) of roughly 1,100 compounds were called active. About 30% were inconclusive and are not listed. Calls follow the shape of the dose curve; as a rule, active = well fitted inhibition curve with a large enough effect; inconclusive = small, poorly fitted or top-dose-only effect; inactive = flat fitted curve, though single readings scatter. Some of the results follow.
Also: nearly all actives have a fitted effect of over 65% in size.
Potency is read from the fitted curve at half-maximal effect.

The compounds below were run against Luciferin 4-monooxygenase (Photinus pyralis) (UniProt P08659) (assay: qHTS of Nrf2 Activators: Hit Validation in Secondary FLuc Assay). Conditions: firefly luciferase inhibition counter-screen, luminescence; series mostly up to 57.5 µM.
Method in brief: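 Counter-screen on purified firefly luciferase with ATP and D-luciferin at Km concentrations; compounds flagged if they inhibit the enzyme, indicating possible reporter stabilization rather than ARE activation.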
With `CC(=O)OC1(C(C)=O)CCC2C3CC(C(F)(F)F)C4=CC(=O)CCC4(C)C3CCC21C` (stereo unspecified) the Potency was “inactive”.
In the case of `COc1cccc(C(=O)Nc2cc(Cl)c(O)c(Cl)c2)c1`, the Potency is reported as 12 µM (active).
In the case of `Cn1c(CC2C(=O)Nc3ccc(Br)cc32)nc2ccccc2c1=O` (stereo unspecified), the Potency is reported as “inactive”.
In the case of `Cc1cccc(C)c1NC(=S)NC(=O)c1cccc(Cl)c1`, the Potency is reported as “inactive”.
With `Fc1ccc2nc(Nc3nc4c(F)cc(F)cc4s3)sc2c1` the Potency was 6.75 µM (active).
For `O=C(CSc1ncnc2sc3c(c12)CCCC3)c1ccco1`, the Potency was 2.69 µM (active).
With `CCn1c(NC(=O)c2cccs2)nc2ccccc21` the Potency was 12 µM (active).
With `O=c1oc(CCO)cc2ccc(C#Cc3ccsc3)cc12` the Potency was 2.69 µM (active).
For `O=C(Nc1nccs1)c1cc(-c2ccco2)nc2ccccc12`, the Potency was 6.01 µM (active).
`c1ccc(C2=Nn3c(nnc3-c3ccco3)SC2)cc1` was tested, and the Potency was 26.9 µM (active).
For `NC(=O)c1cc2c3ccccc3ccn2c1-c1ccccc1`, the Potency was 13.5 µM (active).
With `Cc1ccc(NC(=O)c2ccc([N+](=O)[O-])s2)cc1S(=O)(=O)N1CCOCC1` the Potency was “inactive”.
In the case of `CC1(C)C(=O)OC(/C=C/c2cccc([N+](=O)[O-])c2)C(C)(C)C1=O` (stereo unspecified), the Potency is reported as “inactive”.
For `COn1c(-c2ccccc2)nc2c1CCc1c-2no[n+]1[O-]`, the Potency was “inactive”.
`CC(C)(C)SCCNC(=O)/C=C/c1cccc([N+](=O)[O-])c1` was tested, and the Potency was “inactive”.
`N#CC1CC(c2ccccc2)=NN1c1ccccc1[N+](=O)[O-]` (stereo unspecified) was tested, and the Potency was 3.79 µM (active).
With `Cc1ccc(N=C2NC(=O)/C(=C/C=C/c3ccco3)S2)cc1` the Potency was 8.49 µM (active).
`Cc1csc2nc(NC(=O)c3ccccc3)sc(=O)c12` was tested, and the Potency was 2.39 µM (active).
For `O=C(Nc1nnc(-c2cccs2)s1)c1cccc(F)c1`, the Potency was 2.39 µM (active).
In the case of `Nc1c(Cl)c(Cl)nc(C(=O)N/N=C/c2ccco2)c1Cl`, the Potency is reported as “inactive”.
For `CC(=O)Oc1c(-c2ccco2)oc2ccccc2c1=O`, the Potency was “inactive”.
With `Cc1sc(NC(=S)NC(=O)c2ccccc2)c(C#N)c1C` the Potency was 12 µM (active).
In the case of `CCn1c(/C=C/c2ccccc2)nc2ccccc2c1=O`, the Potency is reported as “inactive”.
With `O=C(/C=C/Nc1ccc(F)c(Cl)c1)c1ccco1` the Potency was 1.69 µM (active).
`Clc1ccc2nc(-c3ccco3)c(Cc3ccccc3)n2c1` was tested, and the Potency was 10.7 µM (active).
With `O=C(CC(=O)Nc1ccccc1[N+](=O)[O-])Nc1ccccc1[N+](=O)[O-]` the Potency was “inactive”.
In the case of `Cc1ccc(C(=O)N/N=C/c2ccc(-c3ccc(Br)cc3[N+](=O)[O-])o2)o1`, the Potency is reported as 3.79 µM (active).
In the case of `CCN=c1scc(C)n1/N=C/c1ccsc1`, the Potency is reported as 6.75 µM (active).
For `Cc1ccc(-c2nc3cccnc3s2)cc1NC(=O)c1ccco1`, the Potency was 8.49 µM (active).
For `OCC1OC(n2cnc3c(NCc4ccccc4O)ncnc32)C(O)C1O` (stereo unspecified), the Potency was “inactive”.
In the case of `COCCN(C(=O)COC(=O)/C=C/c1ccccc1Cl)c1c(N)n(Cc2ccccc2)c(=O)[nH]c1=O`, the Potency is reported as “inactive”.
